The nature of experiment [1]: APR_HepG2_CellCycleArrest_24hr: Apredica 24-hour HepG2 Assay for Cell Cycle Arrest (AID 2282905).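 Also: cell cycle arrest scored as ratio of 2N to 4N nuclear DNA content.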 The settings on record: imaging, actives raise or lower the signal. The method, boiled down: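 Step one: dose HepG2 with test compounds, 0.39–200 uM, 0.5% DMSO, 24 hr. Step two: fix, permeabilize, stain nuclei with Hoechst 33342. Step three: image six fields per well at 20x, quantify DNA content, fit bidirectionally relative to DMSO.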

A short description of experiment [2]: APR_HepG2_NuclearSize_24hr: Apredica 24-hour HepG2 Assay for Nuclear Size (AID 2282907). The note with it: high-content imaging, actives raise or lower the signal. The method, boiled down: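 After fixation and permeabilization, 24-hr-treated HepG2 cells were stained with Hoechst 33342 and imaged on an ArrayScan (20x). Doses spanned 0.39–200 uM in duplicate. Nuclear diameter changes in either direction were fitted relative to 0.5% DMSO controls.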

Experiment [3] can be described thus: APR_HepG2_CellLoss_24hr: Apredica 24-hour HepG2 Assay for Cell Loss (AID 2282908).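 As to AC50: fit in both directions so a hit may be cell loss or gain.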 The settings on record: high-content imaging. The procedure, abridged: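 Duplicate wells received compound at ten concentrations (0.39–200 uM; final DMSO 0.5% v/v). After fixation with formaldehyde, nuclei stained with Hoechst 33342 were imaged at 20x. Loss or gain of cell count was fitted relative to DMSO controls.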

Experiment [4] can be described thus: APR_HepG2_MicrotubuleCSK_24hr: Apredica 24-hour HepG2 Assay for Microtubule CSK Stabilty (AID 2282909). The settings on record: HepG2 microtubule cytoskeleton imaging, actives raise or lower the signal. The method, boiled down:
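Microtubule stability is scored from tubulin immunofluorescence in fixed HepG2 cells imaged at 20x. Cells receive ten compound concentrations up to 200 uM for 24 h; taxol and DMSO serve as positive and negative controls.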

Experiment [5] in a line: APR_HepG2_MitoticArrest_24hr: Apredica 24-hour HepG2 Assay for Mitotic Arrest (AID 2282910). The settings on record: high-content imaging, actives raise or lower the signal. The procedure, abridged:
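Treatment lasted 24 hr in the human HepG2 line at 0.39–200 uM, solvent held at 0.5% DMSO. Fixed cells were stained with Hoechst 33342 and anti-phospho-histone H3, imaged at 20x, and analysed by gain- or loss-of-signal fitting against DMSO.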

The nature of experiment [6]: APR_HepG2_MitoMembPot_24hr: Apredica 24-hour HepG2 Assay for Mitochondrial Membrane Potential (AID 2282911). The note with it: imaging, actives raise or lower the signal. The procedure, abridged: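 Mitochondrial membrane potential imaged via MitoTracker Red CMXRos (250 nM, 30 min pre-fixation) in fixed HepG2 cells with Hoechst nuclear identification. Ten concentrations 0.39–200 uM, 24 h treatment, 0.5% DMSO; CCCP as positive control.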

The nature of experiment [7]: APR_HepG2_MitoMass_24hr: Apredica 24-hour HepG2 Assay for Mitochondrial Mass (AID 2282912). The settings on record: high-content imaging, actives raise or lower the signal. The method, boiled down:
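Readout: fluorescence of MitoTracker Red CMXRos (250 nM, added 30 min pre-fixation) in fixed HepG2 cells imaged by HCS. Exposure lasted 24 hr at 0.39–200 uM; increases and decreases were both fitted relative to DMSO.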

A short description of experiment [8]: APR_HepG2_p53Act_24hr: Apredica 24-hour HepG2 Assay for p53 Activation (AID 2282913).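 Also: p53 protein immunofluorescence averaged per cell in HepG2 with Hoechst nuclei.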 The note with it: high-content imaging, actives raise or lower the signal. The procedure, abridged: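 Fluorescence imaging of formaldehyde-fixed HepG2 cells labelled for p53 and with Hoechst, 24 h after dosing (0.39–200 uM, duplicate wells, 0.5% v/v DMSO). Signal fitted in both directions relative to DMSO.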

The nature of experiment [9]: APR_HepG2_CellLoss_72hr: Apredica 72-hour HepG2 Assay for Cell Loss (AID 2282915). The note with it: high-content imaging. The procedure, abridged:
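HepG2 cells were exposed for 72 hr to compounds at 0.39–200 uM (ten concentrations, duplicate) in 0.5% v/v final DMSO. Nuclei were stained with Hoechst 33342 after 3.7% formaldehyde fixation, imaged at 20x, and counted; fits bidirectional versus DMSO.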

Experiment [10] is described as follows: APR_HepG2_CellCycleArrest_72hr: Apredica 72-hour HepG2 Assay for Cell Cycle Arrest (AID 2282914). The note with it: high-content imaging, actives raise or lower the signal. The procedure, abridged:
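Read-out: nuclear DNA content from Hoechst 33342 high-content imaging (20x, six fields/well) after 3.7% formaldehyde fixation, fitted bidirectionally against DMSO. Treatment was 72 h in HepG2, ten concentrations 0.39–200 uM, duplicate, 0.5% DMSO.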

Active and inactive are the calls of the source. The calls were made as follows: active = hit-call score of the fitted dose curve at least 0.9, where 1 is the maximum; inactive = score below 0.9.

Consider `c1ccc(C[n+]2cccc3ccccc32)cc1`, for which the AC50 in experiment [1] is 178 µM (active); in [3], 115 µM (active); in [4], 100 µM (active); in [6], 32.8 µM (active); in [7] it was 167 µM (active); in experiment [9], 54.8 µM (active). The call in experiment [2], in experiment [5] and in [8] was inactive.

Take `CCCCCCCCCC(=O)O`: the compound was called inactive in experiment [1], in experiment [2], in [3], in experiment [4], in experiment [5] and in experiment [6]. In addition, the call in experiment [7], in [8], in experiment [10] and in experiment [9] was inactive.

With `O=C(O)Cc1cc(I)c(Oc2ccc(O)c(I)c2)c(I)c1`, the call in [1], in experiment [2], in experiment [3], in [4], in experiment [5] and in experiment [6] was inactive. For the same compound, the call in [7], in experiment [8] and in experiment [9] was inactive.

On to `O=C1c2ccccc2C(=O)N1CCc1noc(-c2ccc(CN3CCCCCC3)s2)n1`, for which the call in [1], in experiment [2], in [3], in experiment [4], in [5] and in [6] was inactive. In addition, the call in experiment [7], in experiment [8] and in experiment [9] was inactive.

As to `NCc1cccc(C2CCN(C(=O)c3ccc(C#Cc4ccccc4F)o3)CC2)c1`, the compound was classed as inactive in [1], in experiment [2] and in experiment [7]. Also, the AC50 in [3] was 17.7 µM (active); in experiment [4], 61.3 µM (active); in experiment [5], 18.6 µM (active); in experiment [6], 18.4 µM (active); in experiment [8] it was 16.4 µM (active); in [9], 15.5 µM (active).

Turning to `C[C@]12CC[C@@H]3c4ccc(O)cc4CC[C@H]3[C@@H]1CCC2=O`, the compound was called inactive in experiment [1], in experiment [2], in experiment [3], in experiment [4], in experiment [5] and in experiment [6]. In addition, the outcome in [7] and in experiment [9] was inactive.

Take `O=C(O)Cn1c(=O)n(Cc2ccc(Br)cc2F)c(=O)c2ccc(Cl)cc21`: the compound was classed as inactive in [1], in experiment [2], in experiment [3], in [4], in experiment [5] and in experiment [6]. Besides, the compound was classed as inactive in experiment [7], in experiment [8] and in [9].

As to `O=C(Nc1ccc(Cl)cc1)Nc1ccc(Cl)c(Cl)c1`, the AC50 is 7.09 µM (active) in [1]; 4.01 µM (active) in [3]; 13.8 µM (active) in experiment [6]; 3.93 µM (active) in experiment [8]; 5.54 µM (active) in [9]. The call in experiment [2], in [4], in experiment [5] and in experiment [7] was inactive.

Turning to `OCCO`, the result in experiment [1], in experiment [2], in experiment [3], in experiment [4], in [5] and in experiment [6] was inactive. Besides, the outcome in experiment [7], in [8] and in [9] was inactive.

`CC(=O)N1CCN(c2ccc(OC[C@H]3CO[C@](Cn4ccnc4)(c4ccc(Cl)cc4Cl)O3)cc2)CC1`: the compound was classed as inactive in experiment [1], in experiment [2], in [5], in [7] and in [8]. In addition, the AC50 in [3] is 28.6 µM (active); in [4], 103 µM (active); in experiment [6] it was 118 µM (active); in [9], 23.5 µM (active).

Turning to `CC(C)(C)c1cc(/C=C2\SC(N)=NC2=O)cc(C(C)(C)C)c1O`, the AC50 was 64.9 µM (active) in experiment [1]; 53.1 µM (active) in [3]; 29.5 µM (active) in experiment [4]; 52.3 µM (active) in experiment [5]; 32.7 µM (active) in experiment [7]; 61.7 µM (active) in [8]. In experiment [9], the AC50 was 32.4 µM (active). Moreover, the outcome in experiment [2] and in [6] was inactive.

`Cc1occc1C(=O)Nc1ccc(C(=O)N2CCC(F)(F)/C(=C\C(=O)N3CCC(N4CCCCC4)CC3)c3ccccc32)cc1`: the AC50 in experiment [1] is 34.9 µM (active); in experiment [3], 16.2 µM (active); in [9] it was 12.3 µM (active). Also, the compound was classed as inactive in experiment [2], in experiment [4], in experiment [5], in experiment [6], in experiment [7] and in experiment [8].

As for `Cc1ccc(C(C)C)cc1`, the compound was classed as inactive in experiment [1], in experiment [2], in experiment [3], in experiment [4], in experiment [5] and in experiment [6]. Besides, the call in [7], in [8] and in experiment [9] was inactive.

Turning to `O=c1ccc2ccccc2o1`, the result in experiment [1], in [2], in [3], in experiment [4], in experiment [5] and in experiment [6] was inactive. In addition, the outcome in experiment [7], in [8] and in [9] was inactive.

With `c1ccc2n[nH]nc2c1`, the call in experiment [1], in experiment [2], in [3], in [4], in experiment [5] and in experiment [6] was inactive. Moreover, the compound was classed as inactive in [7], in experiment [8] and in experiment [9].

For `NC(=O)c1nc(-c2cccc(-c3cc(F)ccc3OCC(F)(F)C(F)(F)F)c2)n[nH]1`, the outcome in experiment [1], in experiment [2], in [4], in experiment [6] and in experiment [8] was inactive. For the same compound, the AC50 is 127 µM (active) in [3], 101 µM (active) in experiment [5], 160 µM (active) in [7] and 91.9 µM (active) in experiment [9].

`CN1C(=O)N(c2ccccc2Br)Cc2cnc(Nc3ccc4c(c3)OCC(CO)O4)nc21` (stereo not given): the AC50 in experiment [1] was 8.95 µM (active); in experiment [3], 3.7 µM (active); in experiment [5], 2.93 µM (active); in [6], 105 µM (active); in experiment [8], 4 µM (active); in experiment [9], 6.32 µM (active). The result in experiment [2], in experiment [4] and in experiment [7] was inactive.

Consider `Cc1cn([C@H]2C[C@H](N=[N+]=[N-])[C@@H](CO)O2)c(=O)[nH]c1=O`, for which the outcome in [1], in experiment [2], in [3], in [4], in experiment [5] and in [6] was inactive. The result in experiment [7], in experiment [8] and in [9] was inactive.

As for `Cc1cc2c(cc1C(F)(F)F)N(C(=O)Nc1ccc(Oc3cccnc3C)nc1)CC2`, the AC50 in experiment [1] is 2.58 µM (active); in experiment [3] it was 50.2 µM (active); in [4], 43.6 µM (active); in experiment [5] it was 56.2 µM (active); in experiment [8] it was 45.7 µM (active); in [9], 9.35 µM (active). For the same compound, the call in experiment [2], in [6] and in experiment [7] was inactive.

`CC(C)(C)c1csc(-c2cc3cc(OCc4ccccc4CC(=O)O)ccc3o2)n1`: the compound was classed as inactive in experiment [1], in [2], in [3], in experiment [4], in [5] and in experiment [6]. Moreover, the compound was called inactive in [7], in experiment [8] and in [9].

The AC50 is the concentration at which the activity in the assay is half-maximal.

These data come from PubChem BioAssay (EPA / NIEHS).
